In PubChem BioAssay AID1159580 (chemical genetic matrix, 2015):
Hit rate of the full screen: of about 5,500 compounds, about 2,000 (36%) were called active. Not shown: some 18% with an inconclusive outcome. Rule as the data show it: active = normalized growth mostly below about 0.91 (no sharp cut-off); inconclusive = no clear call, values can overlap the other calls; inactive = mostly above about 0.92. Some of the results follow.

Assay: chemical genetic growth profiling, strain panel (AID 1159580);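 also: tested at 20 µM; growth read once vehicle control cultures reached saturation at 30 °C; 1 = growth at the plate median or of vehicle wells; lower values mean less growth of the strain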
Details: S. cerevisiae deletion strains, growth OD
[1] = locus YDL101C, strain DUN1, active compounds read low
[2] = locus YHR030C, strain SLT2, active compounds read low

Measured: normalized growth

C=CCC1C(=O)N(S(=O)(=O)c2ccc(Cl)cc2)N=C1CCC (stereo unspecified)
inactive: locus YAR019C, strain CDC15, active compounds read low 0.992 | locus YBL105C, strain PKC1, active compounds read low 0.994 | locus YBR135W, strain CKS1, active compounds read low 0.998 | locus YBR136W, strain MEC1, active compounds read low 0.987 | locus YBR160W, strain CDC28, active compounds read low 0.997 | locus YDL017W, strain CDC7, active compounds read low 0.996 | locus YDL028C, strain MPS1, active compounds read low 0.995 | [1] 0.991 | locus YDL108W, strain KIN28, active compounds read low 0.989 | locus YDL132W, strain cdc53, active compounds read low 0.994 | locus YDL214C, strain PRR2, active compounds read low 0.951 | locus YDR052C, strain DBF4, active compounds read low 0.999 | locus YDR054C, strain cdc34, active compounds read low 0.996 | locus YDR226W, strain ADK1, active compounds read low 0.996 | locus YDR477W, strain SNF1, active compounds read low 0.981 | locus YER123W, strain YCK3, active compounds read low 0.961 | locus YER133W, strain GLC7, active compounds read low 0.986 | locus YFL009W, strain cdc4, active compounds read low 0.993 | locus YFL029C, strain CAK1, active compounds read low 0.984 | locus YFR003C, strain YPI1, active compounds read low 0.996 | locus YFR019W, strain FAB1, active compounds read low 0.977 | locus YFR028C, strain CDC14, active compounds read low 0.991 | locus YGR040W, strain KSS1, active compounds read low 0.97 | locus YGR052W, strain FMP48, active compounds read low 1.06 | locus YGR092W, strain DBF2, active compounds read low 0.997 | [2] 1.05 | locus YHR079C, strain IRE1, active compounds read low 0.97 | locus YHR082C, strain KSP1, active compounds read low 1.01 | locus YHR205W, strain SCH9, active compounds read low 0.972 | locus YIL147C, strain SLN1, active compounds read low 0.992 | locus YJL095W, strain BCK1, active compounds read low 0.993 | locus YJL128C, strain PBS2, active compounds read low 0.943 | locus YJL157C, strain FAR1, active compounds read low 0.983 | locus YJR016C, strain ILV3, active compounds read low 0.994 | locus YJR066W, strain TOR1 (second series), active compounds read low 0.978 | locus YJR066W, strain TOR1, active compounds read low 0.986 | locus YKL048C, strain ELM1, active compounds read low 0.962 | locus YKL067W, strain YNK1, active compounds read low 0.964 | locus YKL101W, strain HSL1, active compounds read low 0.942 | locus YKL193C, strain SDS22, active compounds read low 0.995 | locus YKL203C, strain TOR2, active compounds read low 1.04 | locus YLR113W, strain HOG1, active compounds read low 0.887 | locus YLR133W, strain CKI1, active compounds read low 0.965 | locus YLR403W, strain SFP1, active compounds read low 1 | locus YML070W, strain DAK1, active compounds read low 0.963 | locus YMR001C, strain CDC5, active compounds read low 0.991 | locus YMR205C, strain PFK2 (second series), active compounds read low 0.966 | locus YMR277W, strain FCP1, active compounds read low 0.999 | locus YNL006W, strain LST8, active compounds read low 0.999 | locus YNL020C, strain ARK1, active compounds read low 0.962 | locus YNL161W, strain CBK1, active compounds read low 0.994 | locus YNL183C, strain NPR1, active compounds read low 0.98 | locus YNL207W, strain RIO2, active compounds read low 0.995 | locus YNL222W, strain SSU72, active compounds read low 0.994 | locus YNL307C, strain MCK1 (second series), active compounds read low 0.989 | locus YOL078W, strain AVO1, active compounds read low 0.995 | locus YOL136C, strain PFK27, active compounds read low 0.968 | locus YOR061W, strain CKA2, active compounds read low 0.97 | locus YOR119C, strain RIO1, active compounds read low 1.01 | locus YOR231W, strain MKK1, active compounds read low 0.968 | locus YOR329C, strain SCD5, active compounds read low 0.996 | locus YPL031C, strain PHO85, active compounds read low 0.953 | locus YPL153C, strain RAD53, active compounds read low 0.977 | locus YPL204W, strain HRR25, active compounds read low 0.998 | locus YPL209C, strain IPL1, active compounds read low 0.994 | locus YPL256C, strain CLN2, active compounds read low 0.916 | locus YPR025C, strain CCL1, active compounds read low 0.994 | locus YPR106W, strain ISR1, active compounds read low 0.988 | locus YPR111W, strain DBF20, active compounds read low 0.978 | strain NNK1, active compounds read low 0.982 | strain TSCII, active compounds read low 0.989

NC(=O)C1=C(O)C(=O)N(C2CCCCC2)C1
inactive: locus YAL013W, strain DEP1, active compounds read low 0.992 | locus YBR229C, strain ROT2, active compounds read low 1.01 | [1] 1.02 | locus YDR150W, strain NUM1, active compounds read low 1.03 | locus YEL061C, strain CIN8, active compounds read low 0.995 | locus YGR078C, strain PAC10, active compounds read low 1 | [2] 1.05 | locus YHR087W, strain rtc3, active compounds read low 0.99 | locus YJR043C, strain POL32, active compounds read low 1.02 | locus YJR075W, strain HOC1, active compounds read low 1.01 | locus YKL190W, strain CNB1, active compounds read low 1.01 | locus YLR039C, strain RIC1, active compounds read low 1.02 | locus YLR058C, strain SHM2 (second series), active compounds read low 1.01 | locus YLR085C, strain ARP6, active compounds read low 1.03 | locus YLR262C, strain YPT6, active compounds read low 1 | locus YML094W, strain GIM5, active compounds read low 1 | locus YMR219W, strain ESC1, active compounds read low 1.01 | locus YMR263W, strain SAP30, active compounds read low 1 | locus YNL153C, strain GIM3, active compounds read low 1.01 | locus YNL298W, strain CLA4 (second series), active compounds read low 1.02 | locus YNL322C, strain KRE1, active compounds read low 0.998 | locus YNR030W, strain Alg12, active compounds read low 1.03 | locus YPL055C, strain LGE1, active compounds read low 0.999 | locus YPL241C, strain CIN2, active compounds read low 0.974 | locus YPR135W, strain CTF4, active compounds read low 1.06
